Laboratory results from the supplement of paper PMC10037445.
Over roughly 2,900 compounds, “NF-kB SEAP reporter activity, fold change vs agonist alone” has its median near 0.99; the highest 2% begin near 2.6. This is one part of a sample in which the highest values are shown more often than they occur.

What was measured:
RAW-Dual [1] = assay: NF-kB SEAP reporter activity, fold change vs agonist alone; cytotoxicity flag (confluency mask): cytotoxic (confluency <70% of control); higher = enhanced NF-kB activity
How it was run: (§1)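 RAW-Dual macrophages (50,000 cells/well in DMEM, 384-well plates) received 50 nL of library stock by pin tool, then a PRR agonist 1 h later, and were kept at 37 °C, 5% CO2. After 20 hours, supernatant was read for IRF by QuantiLuc luminescence and for NF-κB by QuantiBlue absorbance at 620 nm. Reporter activity is fold change over agonist-alone wells. Cytotoxic wells had IncuCyte confluency below 70% of agonist controls in both mask sets.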

RAW-Dual [2] = assay: NF-kB SEAP reporter activity, fold change vs agonist alone; cytotoxicity flag (confluency mask): not cytotoxic; higher = enhanced NF-kB activity
How it was run: as §1

RAW-Dual [3] = assay: NF-kB SEAP reporter activity, fold change vs agonist alone; higher = enhanced NF-kB activity
How it was run: as §1

[4] = agonist: ODN 1826 (TLR9) 0.5 ug/mL
[5] = agonist: Pam2CSK4 (TLR2/6) 0.1 ug/mL
[6] = agonist: Pam3CSK4 (TLR2/1) 0.1 ug/mL
[7] = library stock concentration (final ~1000-fold dilution): 10 mM, cytotoxicity flag (confluency mask): not cytotoxic, agonist: Imiquimod (TLR7) […]
[8] = library stock concentration (final ~1000-fold dilution): 10 mM, cytotoxicity flag (confluency mask): not cytotoxic, agonist: MPLA (TLR4) […]
[9] = library stock concentration (final ~1000-fold dilution): 10 mM, cytotoxicity flag (confluency mask): cytotoxic (confluency <70% of control), agonist: Imiquimod (TLR7) […]
[10] = library stock concentration (final ~1000-fold dilution): 10 mM, cytotoxicity flag (confluency mask): cytotoxic (confluency <70% of control), agonist: MPLA (TLR4) […]

With `CN(CCNCc1cn(Cc2ccc(Cl)cc2)nn1)CCNc1ccnc2cc(Cl)ccc12.O=C(O)C(F)(F)F` (library stock concentration (final ~1000-fold dilution): 10 mM) the “NF-kB SEAP reporter activity” value (RAW-Dual [1]; agonist: LPS (TLR4) 0.1 ug/mL) was 2.67, the “NF-kB SEAP reporter activity” value (RAW-Dual [1]; [4]) was 0.269 and the “NF-kB SEAP reporter activity” value (RAW-Dual [1]; [5]) was 1.18. The “NF-kB SEAP reporter activity” value (RAW-Dual [1]; [6]) was 1.87.

With `CCN(CCO)CCCC(C)Nc1ccnc2cc(Cl)ccc12.O=S(=O)(O)O` (stereo not given) (library stock concentration (final ~1000-fold dilution): 10 mM water) the “NF-kB SEAP reporter activity” value (RAW-Dual [2]; agonist: LPS (TLR4) 0.1 ug/mL) was 1.41, the “NF-kB SEAP reporter activity” value (RAW-Dual [2]; [4]) was 0.252 and the “NF-kB SEAP reporter activity” value (RAW-Dual [2]; [5]) was 0.864. The “NF-kB SEAP reporter activity” value (RAW-Dual [2]; [6]) was 0.763.

In the case of `CCN(CC)Cc1cc(Nc2ccnc3cc(Cl)ccc23)ccc1O.Cl.Cl.O.O`, the “NF-kB SEAP reporter activity” value (RAW-Dual [3]; [7]) was 0.244 and the “NF-kB SEAP reporter activity” value (RAW-Dual [3]; [8]) was 0.82.

`CCN(CC)Cc1cc(Nc2ccnc3cc(Cl)ccc23)ccc1O.Cl.Cl.O.O` (library stock concentration (final ~1000-fold dilution): 10 mM) was tested, and the “NF-kB SEAP reporter activity” value (RAW-Dual [2]; agonist: LPS (TLR4) 0.1 ug/mL) was 0.419, the “NF-kB SEAP reporter activity” value (RAW-Dual [2]; [4]) was 0.184 and the “NF-kB SEAP reporter activity” value (RAW-Dual [2]; [5]) was 0.719. The “NF-kB SEAP reporter activity” value (RAW-Dual [2]; [6]) was 0.633.

`CN(CCNc1ccnc2cc(Cl)ccc12)CCNc1ccnc2cc(Cl)ccc12.Cl.Cl.Cl` was tested, and the “NF-kB SEAP reporter activity” value (RAW-Dual [3]; [9]) was 0.958 and the “NF-kB SEAP reporter activity” value (RAW-Dual [3]; [10]) was 2.39.

In the case of `Cc1ccc(NCCN(C)CCNc2ccnc3cc(Cl)ccc23)c2c(=O)c3ccccc3sc12`, the “NF-kB SEAP reporter activity” value (RAW-Dual [3]; library stock concentration (final ~1000-fold dilution): 2 mM, cytotoxicity flag (confluency mask): not cytotoxic, agonist: Imiquimod (TLR7) […]) was 0.907 and the “NF-kB SEAP reporter activity” value (RAW-Dual [3]; library stock concentration (final ~1000-fold dilution): 2 mM, cytotoxicity flag (confluency mask): not cytotoxic, agonist: MPLA (TLR4) […]) was 1.05.

In the case of `CN(CCNCc1cn(Cc2ccc(Cl)cc2)nn1)CCNc1ccnc2cc(Cl)ccc12.O=C(O)C(F)(F)F`, the “NF-kB SEAP reporter activity” value (RAW-Dual [3]; [9]) was 1.52 and the “NF-kB SEAP reporter activity” value (RAW-Dual [3]; [10]) was 2.19.

For `CCN(CCO)CCCC(C)Nc1ccnc2cc(Cl)ccc12.O=S(=O)(O)O` (stereo not given), the “NF-kB SEAP reporter activity” value (RAW-Dual [3]; library stock concentration (final ~1000-fold dilution): 10 mM water, cytotoxicity flag (confluency mask): not cytotoxic, agonist: Imiquimod (TLR7) […]) was 0.389 and the “NF-kB SEAP reporter activity” value (RAW-Dual [3]; library stock concentration (final ~1000-fold dilution): 10 mM water, cytotoxicity flag (confluency mask): not cytotoxic, agonist: MPLA (TLR4) […]) was 1.3.

In the case of `Cc1cc2ncc(C(=O)NCC(C)(C)NCC(=O)N3CCCC3C#N)cn2n1` (stereo not given), the “NF-kB SEAP reporter activity” value (RAW-Dual [3]; [7]) was 0.977 and the “NF-kB SEAP reporter activity” value (RAW-Dual [3]; [8]) was 1.04.

In the case of `Cc1cc2ncc(C(=O)NCC(C)(C)NCC(=O)N3CCCC3C#N)cn2n1` (stereo not given) (library stock concentration (final ~1000-fold dilution): 10 mM), the “NF-kB SEAP reporter activity” value (RAW-Dual [2]; agonist: LPS (TLR4) 0.1 ug/mL) was 1.57, the “NF-kB SEAP reporter activity” value (RAW-Dual [2]; [4]) was 0.997 and the “NF-kB SEAP reporter activity” value (RAW-Dual [2]; [5]) was 0.911. The “NF-kB SEAP reporter activity” value (RAW-Dual [2]; [6]) was 0.96.

In the case of `COc1ccccc1Nc1nc(-c2sc(NC(C)=O)nc2C)cs1`, the “NF-kB SEAP reporter activity” value (RAW-Dual [3]; [7]) was 0.623 and the “NF-kB SEAP reporter activity” value (RAW-Dual [3]; [8]) was 0.687.

In the case of `COc1ccccc1Nc1nc(-c2sc(NC(C)=O)nc2C)cs1` (library stock concentration (final ~1000-fold dilution): 10 mM), the “NF-kB SEAP reporter activity” value (RAW-Dual [2]; agonist: LPS (TLR4) 0.1 ug/mL) was 0.496, the “NF-kB SEAP reporter activity” value (RAW-Dual [2]; [4]) was 0.464 and the “NF-kB SEAP reporter activity” value (RAW-Dual [2]; [5]) was 0.318. For the same molecule, the “NF-kB SEAP reporter activity” value (RAW-Dual [2]; [6]) was 0.245.

In the case of `CC(C)(OC1OC(CO)C(O)C(O)C1O)C1Cc2cc3ccc(=O)oc3cc2O1` (stereo not given), the “NF-kB SEAP reporter activity” value (RAW-Dual [3]; [7]) was 1.21 and the “NF-kB SEAP reporter activity” value (RAW-Dual [3]; [8]) was 1.19.

For `CC(C)(OC1OC(CO)C(O)C(O)C1O)C1Cc2cc3ccc(=O)oc3cc2O1` (stereo not given) (library stock concentration (final ~1000-fold dilution): 10 mM), the “NF-kB SEAP reporter activity” value (RAW-Dual [2]; agonist: LPS (TLR4) 0.1 ug/mL) was 1.14, the “NF-kB SEAP reporter activity” value (RAW-Dual [2]; [4]) was 1.31 and the “NF-kB SEAP reporter activity” value (RAW-Dual [2]; [5]) was 1.27. For the same molecule, the “NF-kB SEAP reporter activity” value (RAW-Dual [2]; [6]) was 1.48.

In the case of `Cl.O=C1C2CCCCC2C(=O)N1CCCCN1CCN(c2nsc3ccccc23)CC1` (stereo not given), the “NF-kB SEAP reporter activity” value (RAW-Dual [3]; [8]) was 0.868.

With `Cl.O=C1C2CCCCC2C(=O)N1CCCCN1CCN(c2nsc3ccccc23)CC1` (stereo not given) (library stock concentration (final ~1000-fold dilution): 10 mM) the “NF-kB SEAP reporter activity” value (RAW-Dual [2]; agonist: LPS (TLR4) 0.1 ug/mL) was 0.671, the “NF-kB SEAP reporter activity” value (RAW-Dual [2]; [4]) was 0.536 and the “NF-kB SEAP reporter activity” value (RAW-Dual [2]; [5]) was 0.848. For the same molecule, the “NF-kB SEAP reporter activity” value (RAW-Dual [2]; [6]) was 0.888.

`Cc1n[nH]c2ccc(-c3cncc(OCC(N)Cc4ccccc4)c3)cc12` (stereo not given) was tested, and the “NF-kB SEAP reporter activity” value (RAW-Dual [3]; [7]) was 0.904 and the “NF-kB SEAP reporter activity” value (RAW-Dual [3]; [8]) was 0.967.

For `Cc1n[nH]c2ccc(-c3cncc(OCC(N)Cc4ccccc4)c3)cc12` (stereo not given) (library stock concentration (final ~1000-fold dilution): 10 mM), the “NF-kB SEAP reporter activity” value (RAW-Dual [2]; agonist: LPS (TLR4) 0.1 ug/mL) was 0.198, the “NF-kB SEAP reporter activity” value (RAW-Dual [2]; [4]) was 0.962 and the “NF-kB SEAP reporter activity” value (RAW-Dual [2]; [5]) was 0.447. The “NF-kB SEAP reporter activity” value (RAW-Dual [2]; [6]) was 1.01.

For `C=CC1(C)CC(OC(=O)CSCCN(CC)CC)C2(C)C(C)CCC3(CCC(=O)C32)C(C)C1O.O=C(O)/C=C/C(=O)O` (stereo not given) (library stock concentration (final ~1000-fold dilution): 10 mM), the “NF-kB SEAP reporter activity” value (RAW-Dual [2]; agonist: LPS (TLR4) 0.1 ug/mL) was 1.37, the “NF-kB SEAP reporter activity” value (RAW-Dual [2]; [4]) was 0.712 and the “NF-kB SEAP reporter activity” value (RAW-Dual [2]; [5]) was 0.821. For the same molecule, the “NF-kB SEAP reporter activity” value (RAW-Dual [2]; [6]) was 0.841.

With `C=CC1(C)CC(OC(=O)CSCCN(CC)CC)C2(C)C(C)CCC3(CCC(=O)C32)C(C)C1O.O=C(O)/C=C/C(=O)O` (stereo not given) the “NF-kB SEAP reporter activity” value (RAW-Dual [3]; [8]) was 1.13.

`O=C(/C=C/N1CC2CC1CN2c1ccccn1)c1ccccc1O` (stereo not given) (library stock concentration (final ~1000-fold dilution): 10 mM) was tested, and the “NF-kB SEAP reporter activity” value (RAW-Dual [2]; agonist: LPS (TLR4) 0.1 ug/mL) was 1.01, the “NF-kB SEAP reporter activity” value (RAW-Dual [2]; [4]) was 0.735 and the “NF-kB SEAP reporter activity” value (RAW-Dual [2]; [5]) was 1.02. The “NF-kB SEAP reporter activity” value (RAW-Dual [2]; [6]) was 1.39.

With `O=C(/C=C/N1CC2CC1CN2c1ccccn1)c1ccccc1O` (stereo not given) the “NF-kB SEAP reporter activity” value (RAW-Dual [3]; [7]) was 0.829 and the “NF-kB SEAP reporter activity” value (RAW-Dual [3]; [8]) was 1.03.

In the case of `COC(=O)C(CC(C)C)NC(=O)c1ccc(NCC(N)CS)cc1-c1cccc2ccccc12.O=C(O)C(F)(F)F` (stereo not given), the “NF-kB SEAP reporter activity” value (RAW-Dual [3]; [7]) was 1.25 and the “NF-kB SEAP reporter activity” value (RAW-Dual [3]; [8]) was 2.31.

For `CCN(CC)CCCCC(NC(=O)C(CC(C)C)NC(=O)C(C)NC(=O)C(Cc1ccccc1)NC(=O)c1ccc(C(C)(C)C)cc1)C(=O)NC(CO)C(=O)OC` (stereo not given), the “NF-kB SEAP reporter activity” value (RAW-Dual [3]; [7]) was 1.08 and the “NF-kB SEAP reporter activity” value (RAW-Dual [3]; [8]) was 0.945.

In the case of `COC(=O)C(CC(C)C)NC(=O)c1ccc(NCC(N)CS)cc1-c1cccc2ccccc12.O=C(O)C(F)(F)F` (stereo not given) (library stock concentration (final ~1000-fold dilution): 10 mM), the “NF-kB SEAP reporter activity” value (RAW-Dual [2]; agonist: LPS (TLR4) 0.1 ug/mL) was 3.82, the “NF-kB SEAP reporter activity” value (RAW-Dual [2]; [4]) was 2.38 and the “NF-kB SEAP reporter activity” value (RAW-Dual [2]; [5]) was 1.5. The “NF-kB SEAP reporter activity” value (RAW-Dual [2]; [6]) was 2.19.

In the case of `COC(=O)C(CCSC)NC(=O)c1ccc(NCC(N)CS)cc1-c1ccccc1.Cl` (stereo not given), the “NF-kB SEAP reporter activity” value (RAW-Dual [3]; [7]) was 1.13 and the “NF-kB SEAP reporter activity” value (RAW-Dual [3]; [8]) was 1.22.

For `COC(=O)C(CCSC)NC(=O)c1ccc(NCC(N)CS)cc1-c1ccccc1.Cl` (stereo not given) (library stock concentration (final ~1000-fold dilution): 10 mM), the “NF-kB SEAP reporter activity” value (RAW-Dual [2]; agonist: LPS (TLR4) 0.1 ug/mL) was 1.38, the “NF-kB SEAP reporter activity” value (RAW-Dual [2]; [4]) was 1.56 and the “NF-kB SEAP reporter activity” value (RAW-Dual [2]; [5]) was 1.16. The “NF-kB SEAP reporter activity” value (RAW-Dual [2]; [6]) was 0.929.

For `CCN(CC)CCCCC(NC(=O)C(CC(C)C)NC(=O)C(C)NC(=O)C(Cc1ccccc1)NC(=O)c1ccc(C(C)(C)C)cc1)C(=O)NC(CO)C(=O)OC` (stereo not given) (library stock concentration (final ~1000-fold dilution): 10 mM), the “NF-kB SEAP reporter activity” value (RAW-Dual [2]; agonist: LPS (TLR4) 0.1 ug/mL) was 0.99, the “NF-kB SEAP reporter activity” value (RAW-Dual [2]; [4]) was 0.888 and the “NF-kB SEAP reporter activity” value (RAW-Dual [2]; [5]) was 0.898. The “NF-kB SEAP reporter activity” value (RAW-Dual [2]; [6]) was 1.1.
